Experimental data taken from PubChem BioAssay (NCATS).
Records with an inconclusive call do not appear. Calls of active or inactive are those of the source. Calls come from the whole dose curve; as a rule, active = well fitted inhibition curve with a large enough effect; inconclusive = small, poorly fitted or top-dose-only effect; inactive = flat fitted curve, though single readings scatter.

Key:
Experiment in all cases: Cytotoxic Profiling of Annotated Libraries Using Quantitative High-Throughput Screening (AID 1296008); note: nearly all actives have a fitted effect of over 60% in size
Settings in all cases: Five cell lines viability, CellTiter-Glo ATP luminescence, 48-72 h; max response: hits give low values
[1] = test system: CRL-7250
How it was run: (§1)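 Compounds were pin-transferred onto cells and incubated 48 or 72 hr at 37 degree Celsius, 95% humidity. CellTiter-Glo was added, plates sat 10 min at room temperature, then ATP-coupled luminescence was imaged as the viability read-out.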

[2] = test system: HaCat
How it was run: as §1

[3] = test system: KB-3-1
How it was run: as §1

[4] = test system: NIH3T3
How it was run: as §1

Measured: max response
% is set by controls: 0 for no effect and ±100 for the full control effect.

COc1ccc2[nH]c(S(=O)Cc3ncc(C)c(OC)c3C)nc2c1 (stereo unspecified)
inactive: [1] -15.2% | [2] | [3] 6.01% | [4]

Nc1ncnc2c1c(COc1cccc(Cl)c1)nn2C1CCOCC1
inactive: [1] -3.67% | [2] | [3] | [4]

C[C@H]1CC[C@@]2(OC1)O[C@H]1CC3C4CC[C@H]5C[C@@H](O)CC[C@]5(C)C4CC(=O)[C@]3(C)[C@H]1[C@@H]2C (stereo partly specified)
inactive: [1] 2.1% | [2] | [3] | [4] 3.42%

C[C@H](O)C(O)(C(=O)OCc1ccccc1NC(=O)CCC(N)C(=O)O)[C@H](C)O (stereo partly specified)
inactive: [1] -7.85% | [2] | [3] | [4]
